Measurements: PubChem BioAssay (EPA / NIEHS)
Results filed as inconclusive are left out. Activity calls are given as the source filed them. Rule for the calls: active = hit-call score of the fitted dose curve at least 0.9, where 1 is the maximum; inconclusive = response in the unintended direction; inactive = score below 0.9.

Experiments:
[1] = target: Cellular tumor antigen p53 (Homo sapiens) (UniProt P04637); experiment: TOX21_p53_BLA_p3_ratio: Tox21 HCT-116 p53 Agonism Beta-lactamase Assay, Ratio, Phase 3 (AID 2283596)
Chain of Cellular tumor antigen p53 (Homo sapiens) (P04637 whole entry, looked up): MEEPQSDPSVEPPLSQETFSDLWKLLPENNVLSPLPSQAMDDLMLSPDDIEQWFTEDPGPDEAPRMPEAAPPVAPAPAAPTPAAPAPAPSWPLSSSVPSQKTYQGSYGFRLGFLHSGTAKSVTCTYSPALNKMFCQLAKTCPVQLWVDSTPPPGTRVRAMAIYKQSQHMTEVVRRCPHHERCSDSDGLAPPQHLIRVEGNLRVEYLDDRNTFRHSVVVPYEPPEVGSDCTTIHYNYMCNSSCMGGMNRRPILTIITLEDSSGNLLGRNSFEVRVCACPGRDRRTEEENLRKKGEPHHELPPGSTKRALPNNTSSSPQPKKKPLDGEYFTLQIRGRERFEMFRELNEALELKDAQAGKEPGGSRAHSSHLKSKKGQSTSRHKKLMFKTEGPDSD
Outline: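 HCT116 p53-bla cells (4000/well) given compound in DMSO (217-fold dilution) after 5 h, incubated 16 h at 37C. CCF4-AM substrate 2 h at room temperature; 460/530 nm emission ratio, gain fitted against DMSO.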

[2] = TOX21_p53_BLA_p4_viability: Viability Assessment in the Tox21 HCT-116 p53 Agonism Beta-lactamase Assay, Phase 4 (AID 2283597);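 note: hits lower the luminescence signal meaning cytotoxicity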
Outline: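 HCT116 p53-bla cells (4000/well) rested 5 h at 37C, then received compounds in DMSO (217-fold dilution) for 16 h at 37C, 5% CO2. CellTiter-Glo was added after the CCF4-AM read, and luminescence was read after 30 min at room temperature.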

[3] = target: Cellular tumor antigen p53 (Homo sapiens) (UniProt P04637); experiment: TOX21_p53_BLA_p5_ratio: Tox21 HCT-116 p53 Agonism Beta-lactamase Assay, Ratio, Phase 5 (AID 2283599)
Outline: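 HCT-116 p53-bla cells (4000/well) plated 5 h, dosed with compound (217-fold DMSO dilution) for 16 h at 37 C; CCF4-AM substrate 2 h at room temperature. Activity is the 460/530 nm emission ratio (405 nm excitation), fitted in gain-of-signal direction versus DMSO.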

[4] = TOX21_p53_BLA_p5_viability: Viability Assessment in the Tox21 HCT-116 p53 Agonism Beta-lactamase Assay, Phase 5 (AID 2283600)
Outline: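 Cells were plated at 4000/well, rested 5 h at 37C, then given compounds in DMSO (217-fold dilution) for 16 h at 37C, 5% CO2. Following the CCF4-AM beta-lactamase read, CellTiter-Glo was added and luminescence was read after 30 min at room temperature.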

[5] = target: Cellular tumor antigen p53 (Homo sapiens) (UniProt P04637); experiment: TOX21_p53_BLA_p4_ratio: Tox21 HCT-116 p53 Agonism Beta-lactamase Assay, Ratio, Phase 4 (AID 2283601)
Outline: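 HCT-116 p53 beta-lactamase reporter cells (4000/well) preincubated 5 h, then compound (217-fold dilution of DMSO stock) for 16 h at 37C. CCF4-AM substrate added 2 h at room temperature; 460/530 nm emission ratio fitted upward versus DMSO.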

In the case of O=C(c1ccc(F)cc1)C1CCN(CCn2c(=S)[nH]c3ccccc3c2=O)CC1, the outcome [1] was “inactive”, the outcome [2] was “inactive” and the outcome [3] was “inactive”. The outcome [4] was “inactive” and the outcome [5] was “inactive”.
With NCCCC(=O)O the outcome [1] was “inactive” and the outcome [2] was “inactive”.
For Nc1ccc(C(=O)O)c(O)c1, the outcome [1] was “inactive”, the outcome [2] was “inactive” and the outcome [3] was “inactive”. For the same compound, the outcome [4] was “inactive” and the outcome [5] was “inactive”.
With CC(C)CCCC(=O)O the outcome [1] was “inactive” and the outcome [2] was “inactive”.
In the case of COc1cc(Cl)ccc1Cl, the outcome [1] was “inactive”, the outcome [2] was “inactive” and the outcome [4] was “inactive”.
For CCNC(=O)NCCCOc1cccc(CN2CCCCC2)c1, the outcome [1] was “inactive”.
With O=C(O)[C@H]1/C(=C/CO)O[C@@H]2CC(=O)N21 the outcome [1] was “inactive”, the outcome [2] was “inactive” and the outcome [3] was “inactive”. The outcome [5] was “inactive”.
In the case of CO/N=C(\C(=O)N[C@@H]1C(=O)N2C(C(=O)O)=C(CSc3nc(C)c(CC(=O)O)s3)CS[C@H]12)c1csc(N)n1, the outcome [1] was “inactive”, the outcome [2] was “inactive” and the outcome [3] was “inactive”. The outcome [4] was “inactive”.
With [Cl-].[Cl-].[NH-]CC[NH-].[Pt+4] the outcome [1] was “inactive” and the outcome [2] was “inactive”.
With C[n+]1ccn(Cc2ccccc2)c1 the outcome [1] was “inactive”, the outcome [2] was “inactive” and the outcome [3] was “inactive”. The outcome [4] was “inactive” and the outcome [5] was “inactive”.
In the case of C[Si](Cl)(c1ccccc1)c1ccccc1, the outcome [1] was “inactive”, the outcome [2] was “inactive” and the outcome [3] was “inactive”. For the same compound, the outcome [5] was “inactive”.
In the case of CC(C)(O)CCC(C)(C)O, the outcome [1] was “inactive”, the outcome [2] was “inactive” and the outcome [3] was “inactive”. For the same compound, the outcome [4] was “inactive”.
For C/C(=C\C(=O)OCCCCCCCCC(=O)O)C[C@@H]1OC[C@H](C[C@@H]2O[C@H]2[C@@H](C)[C@H](C)O)[C@@H](O)[C@H]1O, the outcome [1] was “inactive”, the outcome [2] was “inactive” and the outcome [3] was “inactive”. For the same compound, the outcome [4] was “inactive” and the outcome [5] was “inactive”.
For CC(=O)Oc1cc(C(F)(F)F)ccc1C(=O)O, the outcome [1] was “inactive”, the outcome [2] was “inactive” and the outcome [3] was “inactive”. The outcome [4] was “inactive” and the outcome [5] was “inactive”.
With O=C(CCN1CCN(CCO)CC1)N1c2ccccc2Sc2ccc(C(F)(F)F)cc21 the outcome [1] was “inactive”, the outcome [2] was “inactive” and the outcome [3] was “inactive”. The outcome [5] was “inactive”.
In the case of CC(C)(C)C(=O)OCOP(=O)(COCCn1cnc2c(N)ncnc21)OCOC(=O)C(C)(C)C, the outcome [1] was “inactive” and the outcome [2] was “inactive”.
In the case of Cc1nc2ccccc2s1, the outcome [1] was “inactive”, the outcome [2] was “inactive” and the outcome [4] was “inactive”.
With Cn1nnnc1SCC1=C(C(=O)O)N2C(=O)[C@@H](NC(=O)[C@H](O)c3ccccc3)[C@H]2SC1 the outcome [1] was “inactive”, the outcome [2] was “inactive” and the outcome [3] was “inactive”. The outcome [4] was “inactive” and the outcome [5] was “inactive”.
In the case of Nc1nc(NC2CC2)c2ncn([C@H]3C=C[C@@H](CO)C3)c2n1, the outcome [1] was “inactive”, the outcome [2] was “inactive” and the outcome [4] was “inactive”.
With CC(=O)N[C@@H](Cc1ccc(O)cc1)C(=O)O the outcome [1] was “inactive”, the outcome [2] was “inactive” and the outcome [3] was “inactive”.
With Cc1ccc(/C(=C\CN2CCCC2)c2ccccn2)cc1 the outcome [1] was “inactive”, the outcome [2] was “inactive” and the outcome [4] was “inactive”. For the same compound, the outcome [5] was “inactive”.
For O=C(COCCOCCOCC(=O)Nc1c(I)cc(I)c(C(=O)O)c1I)Nc1c(I)cc(I)c(C(=O)O)c1I, the outcome [1] was “inactive”, the outcome [3] was “inactive” and the outcome [4] was “inactive”.
In the case of O=C1OC(=O)C2CC=CCC12 (stereo not drawn), the outcome [1] was “inactive”, the outcome [3] was “inactive” and the outcome [4] was “inactive”.
In the case of CC1CCCCN1CCCOC(=O)c1ccccc1 (stereo not drawn), the outcome [1] was “inactive”, the outcome [2] was “inactive” and the outcome [4] was “inactive”. The outcome [5] was “inactive”.
In the case of CC(C)C[C@H](NC(=O)[C@@H](Cc1c[nH]c2ccccc12)NC(=O)[C@H](Cc1ccc(O)cc1)NC(=O)[C@H](CO)NC(=O)[C@H](Cc1c[nH]c2ccccc12)NC(=O)[C@H](Cc1cnc[nH]1)NC(=O)[C@@H]1CCC(=O)N1)C(=O)N[C@@H](CCCN=C(N)N)C(=O)N1CCC[C@@H]1C(=O)NCC(N)=O, the outcome [1] was “inactive”, the outcome [3] was “inactive” and the outcome [4] was “inactive”. For the same compound, the outcome [5] was “inactive”.
For CC[C@H]1OC(=O)C[C@@H](O)[C@H](C)[C@@H](O[C@@H]2O[C@H](C)[C@@H](O)[C@H](N(C)C)[C@H]2O)[C@@H](CCN2C[C@H](C)C[C@H](C)C2)C[C@@H](C)C(=O)/C=C/C(C)=C/[C@@H]1CO[C@@H]1O[C@H](C)[C@@H](O)[C@@H](OC)[C@H]1OC, the outcome [1] was “inactive”, the outcome [3] was “inactive” and the outcome [4] was “inactive”.
For CCN(CCCc1ccccc1)CCCc1ccccc1, the outcome [1] was “inactive”, the outcome [2] was “inactive” and the outcome [5] was “inactive”.
For CC(C)CCC[C@@H](C)[C@H]1CC(=O)C2=C3CC[C@H]4C[C@@H](O)CC[C@]4(C)[C@H]3CC[C@@]21C, the outcome [1] was “inactive”, the outcome [3] was “inactive” and the outcome [4] was “inactive”.
For CC(C)(C)c1ccc(C=O)cc1, the outcome [1] was “inactive”, the outcome [3] was “inactive” and the outcome [4] was “inactive”. The outcome [5] was “inactive”.
In the case of C[C@H]1NCc2cc(-c3ccc4c(=O)c(C(=O)O)cn(C5CC5)c4c3OC(F)F)ccc21, the outcome [1] was “inactive”, the outcome [3] was “inactive” and the outcome [4] was “inactive”.
In the case of Cc1ccccc1C(=O)O, the outcome [1] was “inactive”, the outcome [2] was “inactive” and the outcome [5] was “inactive”.
With C[C@H](O)C(=O)Nc1c(I)c(C(=O)NC(CO)CO)c(I)c(C(=O)NC(CO)CO)c1I the outcome [1] was “inactive”, the outcome [3] was “inactive” and the outcome [4] was “inactive”. The outcome [5] was “inactive”.
With O=[N+]([O-])c1cc(Cl)c(Cl)c(Cl)c1Cl the outcome [1] was “inactive”, the outcome [2] was “inactive” and the outcome [5] was “inactive”.
For CN[C@@H]1[C@@H](O)[C@@H](O[C@@H]2[C@@H](O)[C@H](O[C@H]3O[C@H](CN)[C@@H](O)[C@H](O)[C@H]3O)[C@@H](N)C[C@H]2NC(=O)C(O)CN)OC[C@]1(C)O (stereo partly drawn), the outcome [1] was “inactive”, the outcome [2] was “inactive” and the outcome [5] was “inactive”.
For Cl.Cl.N.N.[Cl-].[Cl-].[Pt+2], the outcome [1] was “inactive” and the outcome [3] was “inactive”.
For O=P(O)(O)OP(=O)(O)OP(=O)(O)O, the outcome [1] was “inactive”, the outcome [3] was “inactive” and the outcome [4] was “inactive”. The outcome [5] was “inactive”.
For C=CCSSSCC=C, the AC50 [1] was 8.68 µM (active), the outcome [3] was “inactive” and the outcome [4] was “inactive”. For the same compound, the outcome [5] was “inactive”.
